From PubChem BioAssay (NCI)
About 79,000 compounds went through this panel and 15% of them were active in at least one assay; those are over-represented in the sample as a whole. Rule as the data show it: active = growth inhibition above about 70%; inactive = the rest.

Tests used:
[1] = NCI Yeast Anticancer Drug Screen. Data for the rad50 strain (AID 155);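 also: 0% = growth of vehicle-only cultures of the same strain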; conditions: S. cerevisiae rad50 strain growth inhibition; at 50.0 µM; stronger effect = higher value
Summary of the method: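 A DNA repair-deficient yeast mutant serves as the test organism; compound-induced growth inhibition is calculated against vehicle-treated cells.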

[2] = NCI Yeast Anticancer Drug Screen. Data for the mec2-1 strain (AID 157); conditions: S. cerevisiae mec2-1 strain, at 50.0 µM, stronger effect = higher value
Summary of the method: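 Using mec2-1 yeast: add compound, measure growth, express inhibition versus vehicle-treated cultures.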

[3] = NCI Yeast Anticancer Drug Screen. Data for the sgs1 mgt1 strain (AID 161);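 also: 0% = growth of cultures given vehicle only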; conditions: S. cerevisiae sgs1 mgt1 strain, at 50.0 µM, stronger effect = higher value
Summary of the method: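 Growth of a repair-deficient yeast mutant was monitored after compound treatment and expressed as inhibition relative to vehicle-treated cultures.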

[4] = NCI Yeast Anticancer Drug Screen. Data for the cln2 rad14 strain (AID 165);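 also: 0% = growth equal to vehicle treated cultures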; conditions: S. cerevisiae cln2 rad14 strain, at 50.0 µM, stronger effect = higher value
Summary of the method: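 Yeast strain cln2 rad14, bearing defects in cell cycle control and DNA repair, serves as the test system; values reflect growth inhibition compared with vehicle.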

[5] = NCI Yeast Anticancer Drug Screen. Data for the bub3 strain (AID 167); conditions: S. cerevisiae bub3 mutant strain, at 50.0 µM, stronger effect = higher value
Summary of the method: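 Inhibition values come from growth of compound-treated mutant yeast normalised to vehicle-treated controls.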

[6] = NCI Yeast Anticancer Drug Screen. Data for the mlh1 rad18 strain (AID 175); conditions: S. cerevisiae mlh1 rad18 strain growth inhibition; at 50.0 µM; stronger effect = higher value
Summary of the method: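 Steps: expose repair-defective yeast to compound; measure growth; express inhibition against vehicle-treated controls.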

Measured: growth inhibition

CCOC(=O)c1c(C)[nH]c(-c2csc(N)n2)c1C
inactive: [1] -5.3% | [2] -1.65% | [3] 21.4% | [4] -55.7% | [5] -9.35% | [6] -14.8%

CCCCOc1ccc2c(c1)CC[C@@H]1[C@@H]2CC[C@]2(C)C(=O)N(CCCC)C(=O)C[C@@H]12
inactive: [1] 5% | [2] -3.25% | [3] 16.4% | [4] -17.1% | [5] 16.5% | [6] 4.2%

Clc1ccc(CCn2cncn2)cc1
inactive: [1] -15.6% | [2] -11.9% | [3] -44.9% | [4] -11.7% | [5] -22.6% | [6] -18.8%

CS(=O)(=O)OCC(=O)NCCCCNC(=O)COS(C)(=O)=O
inactive: [1] -12.4% | [2] 2.7% | [3] 4.55% | [4] -29.5% | [5] 7.45% | [6] 10.3%

O=C(Nc1ccccc1)c1cc(S(=O)(=O)n2cc[nH]c2=O)c(S)cc1Cl
inactive: [1] 9.5% | [2] 3.6% | [3] 5.1% | [4] -5.1% | [5] 2.65% | [6] 13.2%

COC(=O)Cc1cc(=O)c2cc(C)ccc2[nH]1
inactive: [1] 0.9% | [2] 3.6% | [3] -2.7% | [4] -29.6% | [5] -13.9% | [6] -1.15%

Cn1nc(-c2ccccc2)c(C(=O)/C=C/c2ccc(Cl)cc2)c(N2CCCCC2)c1=O
inactive: [1] -30.9% | [2] -21.9% | [3] -36.2% | [4] 1.75% | [5] -22.9% | [6] -22.2%

CC(C)CC(=O)CC(=O)C(C)(C)C.CC(C)CC(=O)CC(=O)C(C)(C)C.CC(C)CC(=O)CC(=O)C(C)(C)C.CC(C)CC(=O)CC(=O)C(C)(C)C.[Ce]
inactive: [1] 3% | [2] 19% | [3] 55.4% | [4] -16.1% | [5] 2.6% | [6] 47.1%

CCCCOC(=O)C1CCCC1=O (configuration not stated)
inactive: [1] -14.6% | [2] -31.9% | [3] -2.15% | [4] 1.45% | [5] -43.1% | [6] 9.05%

CCOC(=O)C(=CNC(=S)c1cccnc1)C(=O)OCC
inactive: [1] -23.9% | [2] -37.7% | [3] -20.9% | [4] -7.75% | [5] -10% | [6] -1.5%

CC1(C)S[C@@H]2[C@H](NC(=O)C3(N)CCCCC3)C(=O)N2[C@H]1C(=O)O
inactive: [1] -11.8% | [2] -29.1% | [3] 7.85% | [4] -5.65% | [5] -59.6% | [6] -11.8%

N#CC(=O)Nc1ccc(Cl)c(Cl)c1
inactive: [1] -18.6% | [2] -11.2% | [3] -14.6% | [4] -76.6% | [5] -2.15% | [6] 0.4%

CCOC(=O)CC(C)C1(C=O)CCCCC1=O (configuration not stated)
inactive: [1] -3.2% | [2] -30.3% | [3] -11.7% | [4] 7.25% | [5] -19.5% | [6] -17.4%

CC1CCC2C(C(=O)O[C@H]3C4C=CO[C@@H](OC5OC(CO)C(O)C(O)C5O)C4[C@@]4(CO)O[C@@H]34)=CO[C@@H](OC3OC(CO)C(O)C(O)C3O)C12 (some centres not stated)
inactive: [1] -12.3% | [2] -32.5% | [3] -18.6% | [4] 4.2% | [5] -12.8% | [6] -11.4%

CC1(C)OC2C(C(=O)O)OC(n3cnc4c(N)ncnc43)C2O1 (configuration not stated)
inactive: [1] -3.35% | [2] -12.2% | [3] -9.7% | [4] -2.05% | [5] -21.6% | [6] -0.7%

CCOC(=O)C1=C(C)NC(C)=C(C(=O)OCC)C1c1c(C)noc1C
inactive: [1] 19.6% | [2] 18.6% | [3] 60.7% | [4] 19.3% | [5] 6.95% | [6] 61.4%

CCCCCC1OCC(C)(C)C(C(C)C)O1 (configuration not stated)
inactive: [1] -0.2% | [2] -23.9% | [3] -12.7% | [4] 0.95% | [5] -13.6% | [6] 8.55%

Nc1ccc(S(=O)(=O)NC2C(O)OC(CO)C(O)C2O)cc1 (configuration not stated)
inactive: [1] 15.6% | [2] -16.2% | [3] 6.65% | [4] -21.6% | [5] 9.7% | [6] 28.4%

CNC(=O)c1ccccc1O
inactive: [1] 21.2% | [2] 8.55% | [3] 5.65% | [4] 11.3% | [5] 5.15% | [6] 2.35%

c1cc2c3c(cccc3c1)N1C(=N2)Sc2nc3ccccc3nc21
inactive: [1] 3.15% | [2] 13.5% | [3] -9.8% | [4] -5.2% | [5] 13.6% | [6] -3%

CCC(=O)C12CCCC1=NC(=N)N=C2C1=NC(=N)N=C2CCCC21C(=O)CC (configuration not stated)
inactive: [1] -10.3% | [2] 12.4% | [3] -14.2% | [4] 2.75% | [5] -1.7% | [6] 5.2%

CCC(=O)Oc1ccc(CCC(C)=O)cc1
inactive: [1] -0.55% | [2] -6.35% | [3] -14.2% | [4] -38.9% | [5] -10.6% | [6] 30.5%

C[N+]1(C)N=C([O-])N(CCCCCCN2C(=O)[N+](C)(C)N=C2[O-])C1=O
inactive: [1] 10.3% | [2] -13.1% | [3] 15.1% | [4] 9.55% | [5] 8.65% | [6] 15%

S=C1N(/N=C/c2c3ccccc3cc3ccccc23)C(=Nc2ccccc2)C(=Nc2ccccc2)N1c1ccccc1
inactive: [1] 16.9% | [2] -4.55% | [3] -6.35% | [4] 24.9% | [5] 16.6% | [6] -7.55%

C=COC(=O)C=C
inactive: [1] -3.1% | [2] 9.15% | [3] -3.2% | [4] -0.2% | [5] 13.9% | [6] -9.15%

COCCOC(=O)CO
inactive: [1] 4.35% | [2] 3.85% | [3] -4.7% | [4] 2.25% | [5] 7.8% | [6] 5.5%

O=C1CC(N2C(=O)C3C4CCC(O4)C3C2=O)C(=O)N1 (configuration not stated)
inactive: [1] 2.45% | [2] 18.2% | [3] 1.3% | [4] -0.6% | [5] 7.95% | [6] 6.45%

NC(=O)N/N=C(/c1nc2ccc([N+](=O)[O-])cc2[nH]c1=O)C(O)c1ccco1 (configuration not stated)
inactive: [1] 5.35% | [2] -9.65% | [3] -11.1% | [4] 19.8% | [5] -19% | [6] 3.5%

O=C(O)c1cc(-c2ccc(-c3ccccc3)cc2)nc2cc3ccccc3cc12
inactive: [1] -15.7% | [2] -3.9% | [3] -2.15% | [4] -20.6% | [5] -54.9% | [6] 22%

CCCCCCCCCCCCCCCC(C)O (configuration not stated)
inactive: [1] -45.8% | [2] -35.8% | [3] -20.1% | [4] -35.6% | [5] -43.5% | [6] -34.8%

COc1ccc(N(Cc2ccccc2)c2nn[nH]n2)cc1
inactive: [1] 13.9% | [2] -18.4% | [3] -3.3% | [4] 11.6% | [5] -5.6% | [6] -19.8%

Cc1ccc(S(=O)(=O)N/N=C2/C(=O)NC(=O)C(=O)C2c2nc3ccccc3s2)cc1 (configuration not stated)
inactive: [1] 12.4% | [2] -2.6% | [3] 13.6% | [4] -19.1% | [5] 8.45% | [6] 12.4%

COc1cc2nc3n(c(=O)c2cc1OC)CCCCC3
inactive: [1] 10.4% | [2] 14.6% | [3] 3.75% | [4] -13.2% | [5] 28% | [6] -19.8%

Clc1ccc(C2SC=Cc3ccccc32)cc1 (configuration not stated)
inactive: [1] 53.8% | [2] 33.8% | [3] 47.6% | [4] 5.9% | [5] 49.8% | [6] 37.7%

CCCCCCCCCCCCCCCCCC(=O)OCC(COC(C)=O)OC(C)=O (configuration not stated)
inactive: [1] -3.45% | [2] -5.05% | [3] -3.8% | [4] -46.1% | [5] -1.2% | [6] 4.8%

O=C(O)Cc1ccc(N2N=C(c3ccccc3)CC2=O)cc1
inactive: [1] 5.3% | [2] -5.05% | [3] -13.6% | [4] 35% | [5] 22.4% | [6] -9.3%

CC(N)c1ccc2ccccc2c1O (configuration not stated)
inactive: [1] -3.95% | [2] -7.05% | [3] 8.8% | [4] -11.2% | [5] -6% | [6] 8.05%
